{
  "source": "PubChem BioAssay AID588591",
  "about": "(National Center for Advancing Translational Sciences (NCATS), 2011)",
  "note": "In all, about 390,000 compounds went through this assay and about 4,700 (1.2%) were called active. Not shown: some 4% with an inconclusive outcome. Calls come from the whole dose curve; as a rule, active = well fitted inhibition curve with a large enough effect; inconclusive = small, poorly fitted or top-dose-only effect, or another doubt; inactive = no such curve, though single readings can be large or run the other way. Shown is part of a subset that was picked to be rich in actives. % is set by controls: 0 for no effect and ±100 for the full control effect; potency is the fitted concentration of half-maximal effect.",
  "data": [
    {"target": "DNA polymerase eta (Homo sapiens) (UniProt Q9Y253)", "sequence (Q9Y253 whole entry, looked up)": "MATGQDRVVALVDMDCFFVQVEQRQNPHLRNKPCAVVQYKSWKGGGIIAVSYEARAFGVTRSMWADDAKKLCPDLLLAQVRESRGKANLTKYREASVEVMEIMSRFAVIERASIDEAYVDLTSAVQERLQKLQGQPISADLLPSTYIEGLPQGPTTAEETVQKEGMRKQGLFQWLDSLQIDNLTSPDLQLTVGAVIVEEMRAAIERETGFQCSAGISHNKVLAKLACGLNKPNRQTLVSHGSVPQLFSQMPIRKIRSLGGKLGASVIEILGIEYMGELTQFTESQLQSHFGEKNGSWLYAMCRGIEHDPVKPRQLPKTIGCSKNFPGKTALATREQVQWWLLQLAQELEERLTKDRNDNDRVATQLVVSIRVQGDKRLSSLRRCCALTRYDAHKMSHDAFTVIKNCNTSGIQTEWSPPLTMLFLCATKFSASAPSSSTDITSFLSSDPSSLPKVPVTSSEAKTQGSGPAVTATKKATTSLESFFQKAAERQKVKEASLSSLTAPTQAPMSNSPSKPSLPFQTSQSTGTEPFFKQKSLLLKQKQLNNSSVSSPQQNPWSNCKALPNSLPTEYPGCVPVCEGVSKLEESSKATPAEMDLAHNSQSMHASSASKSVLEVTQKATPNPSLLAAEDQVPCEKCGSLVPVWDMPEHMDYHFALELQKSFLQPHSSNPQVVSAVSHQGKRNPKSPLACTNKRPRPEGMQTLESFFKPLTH", "assay": "qHTS for Inhibitors of Polymerase Eta", "settings": "recombinant Pol eta, fluorescent DNA replication assay; series mostly up to 114 µM; activity change, negative = inhibition: at the top concentration", "source_text": "The Y-family of DNA polymerases, such as Pol eta, are specifically involved in DNA repair. Pol eta copies undamaged DNA with a lower fidelity than other DNA-directed polymerases. However, it accurately replicates UV-damaged DNA; when thymine dimers are present, this polymerase inserts the complementary nucleotides in the newly synthesized DNA, thereby bypassing the lesion and suppressing the mutagenic effect of UV-induced DNA damage. […] Thus, while pol eta's (and most likely iota's) normal function is to protect humans against the deleterious consequences of DNA damage, under certain conditions they can have deleterious effects on human health. As a consequence, we propose to utilize a high throughput replication assay to identify small molecule inhibitors of pol eta. In a collaboration between the National Institute of Child Health & Human Development (NICHD) and NIH Chemical Genomics Center, a high-throughput, fluorescent screen was developed to screen the NIH Molecular Libraries Small Molecule Repository (MLSMR). This screen is used to identify inhibitors of pol eta. NIH Chemical Genomics Center [NCGC] NIH Molecular Libraries Probe Centers Network [MLPCN] MLPCN Grant: MH090825 Assay Submitter (PI): Roger Woodgate, NICHD)\nThree microliters of reagents (buffer in column 3 and 4 as negative control and 10 nM Pol eta in columns 1, 2, and 5-48) were dispensed into a 1,536-well black solid-bottomed plate. Compounds (23 nL) were transferred via Kalypsys pin tool equipped with 1536-pin array. The plates were then incubated for 15 min at room temperature, and 1 µL substrate (50 nM final concentration) was added to start the reaction and kinetically read twice at 0 min and 10 min on the Viewlux reader", "values": [
      {"smiles": "Cc1c(C(=O)Nc2ccccn2)oc2ccc(Br)cc12", "Potency": "39.8 µM (active)"},
      {"smiles": "Cc1ccc(CNC(=O)CSC2=Nc3ccccc3C3=NC(C)C(=O)N23)cc1", "note": "(stereo not given)", "activity change, negative = inhibition": "-3.8% (inactive)"},
      {"smiles": "CCN(C(=O)c1sc2cc(OC)ccc2c1Cl)c1ccccc1", "activity change, negative = inhibition": "-18.2% (inactive)"},
      {"smiles": "CN1C(=O)/C(=C/c2ccco2)SC1=Nc1cccc(C(=O)O)c1", "Potency": "35.5 µM (active)"},
      {"smiles": "C=CC1=C(C(=O)O)N2C(=O)[C@@H](NC(=O)/C(=N\\OCC(=O)O)c3csc(N)n3)[C@H]2SC1", "Potency": "7.08 µM (active)"},
      {"smiles": "CC(=O)N1CCc2cc(Br)cc(S(=O)(=O)CCC(=O)NCCc3ccc(Cl)cc3)c21", "activity change, negative = inhibition": "-7.83% (inactive)"},
      {"smiles": "Cc1nn(-c2ccc(F)cc2)c(-n2cccc2)c1C(=O)N1CCN(c2ccccc2)CC1", "activity change, negative = inhibition": "-19.6% (inactive)"},
      {"smiles": "COc1ccc(CCNCc2c(C(=O)O)c(C)n(Cc3cccc(C)c3)c2C)cc1OC", "activity change, negative = inhibition": "-19.4% (inactive)"},
      {"smiles": "Cc1cc(=O)n2[nH]c(-c3sccc3-n3c(C)ccc3C)cc2n1", "Potency": "22.4 µM (active)"},
      {"smiles": "COc1ccccc1CNC(=O)CCCCn1c(=O)c2ccccc2n(CC(=O)Nc2cc(Cl)ccc2C)c1=O", "activity change, negative = inhibition": "8.51% (inactive)"},
      {"smiles": "Cc1cccc(N2CCN(c3ccc(C(N)=O)cc3[N+](=O)[O-])CC2)c1C", "activity change, negative = inhibition": "-7.46% (inactive)"},
      {"smiles": "COc1ccc(-c2cc(=O)c3c(O)cc(O[C@@H]4O[C@H](CO[C@@H]5O[C@@H](C)[C@H](O)[C@@H](O)[C@H]5O)[C@@H](O)[C@H](O)[C@H]4O)cc3o2)cc1O", "Potency": "79.4 µM (active)"},
      {"smiles": "Cc1cc(O)c(C(=O)/C=C/c2c(F)c(F)c(F)c(F)c2F)c(=O)o1", "Potency": "35.5 µM (active)"},
      {"smiles": "COc1cc(Cl)ccc1Nc1ncc(C(=O)N2CCN(c3ccccc3OC)CC2)c2ccccc12", "activity change, negative = inhibition": "-7.62% (inactive)"},
      {"smiles": "COC(=O)c1sccc1S(=O)(=O)N(CC(=O)Nc1ccc(C)c(F)c1)c1ccc(C)c(C)c1", "activity change, negative = inhibition": "-16.4% (inactive)"},
      {"smiles": "Cn1nnc2c(N3CCN(c4ccccc4)CC3)ncnc21", "activity change, negative = inhibition": "-4.1% (inactive)"},
      {"smiles": "C=C(C)C(=O)Nc1cccc(C2=NOC3(C2)C[C@H](C(N)=O)N(C(=O)C(c2ccccc2)c2ccccc2)C3)c1", "note": "(stereo not given in full)", "Potency": "3.98 µM (active)"},
      {"smiles": "COCCNC(=O)CSc1c(C)cnc2c1c(=O)n(C)c(=O)n2C", "activity change, negative = inhibition": "-26.6% (inactive)"},
      {"smiles": "O=C(CSc1ncc(S(=O)(=O)c2ccc(Br)cc2)c(=O)[nH]1)Nc1ccc2c(c1)OCCO2", "activity change, negative = inhibition": "-18.1% (inactive)"},
      {"smiles": "COc1ccc(OC)c(CCNC(=O)CCCn2c(=O)c3cccn3c3cccnc32)c1", "activity change, negative = inhibition": "-8.68% (inactive)"},
      {"smiles": "CC(C)(C)CC(=O)Nc1nnc(SCC(=O)NCc2cccs2)s1", "activity change, negative = inhibition": "-15.9% (inactive)"},
      {"smiles": "CCC(=O)N1c2ccccc2CC1C(=O)N1CCN(c2ccccc2F)CC1", "note": "(stereo not given)", "activity change, negative = inhibition": "-10.7% (inactive)"},
      {"smiles": "COc1ccccc1CNC(=O)c1ccc(-n2c(C)cc3c2CCCC3)cc1", "activity change, negative = inhibition": "-7.73% (inactive)"},
      {"smiles": "Cc1cc(NC(=O)CSc2ncc(C(=O)Nc3ccc(Cl)cc3)c(=O)n2C)no1", "activity change, negative = inhibition": "-17% (inactive)"},
      {"smiles": "C[C@H](CO)N1C[C@H](C)[C@H](CN(C)C(=O)Nc2ccc(C(F)(F)F)cc2)Oc2c(NC(=O)c3ccncc3)cccc2C1=O", "Potency": "89.1 µM (active)"},
      {"smiles": "COc1ccccc1C(=O)N/C(=C/c1ccco1)C(=O)Nc1ccc(C(=O)O)cc1", "Potency": "17.8 µM (active)"},
      {"smiles": "Nc1ccc2c(c1)C(=Cc1cccnc1)c1ccccc1-2", "activity change, negative = inhibition": "-16% (inactive)"},
      {"smiles": "CCCCNC(=O)c1cc(-c2ccc(Cl)c(Cl)c2)on1", "activity change, negative = inhibition": "-6.17% (inactive)"},
      {"smiles": "O=C(Nc1ccc(-c2ccc3nncn3n2)cc1)C1CCCCC1", "activity change, negative = inhibition": "-13.9% (inactive)"},
      {"smiles": "CCCCc1nn2c(=O)cc(COC(=O)c3ccccc3NC(=O)C(C)(C)C)nc2s1", "activity change, negative = inhibition": "-9.36% (inactive)"},
      {"smiles": "O=C(CSc1oc(-c2ccccc2)nc1S(=O)(=O)c1ccc(Br)cc1)NC1CCCCC1", "activity change, negative = inhibition": "0.104% (inactive)"},
      {"smiles": "O=C(c1ccccc1)c1ccc(OC(=O)N2CCCC2)cc1", "activity change, negative = inhibition": "-11.8% (inactive)"},
      {"smiles": "CC1CCN(C(=O)CSc2nnc(-c3ccco3)n2N)CC1", "activity change, negative = inhibition": "-18.2% (inactive)"},
      {"smiles": "CCCCOc1ccc(CNC(=O)c2ccc3c(c2)N(C)C(=O)C2CCCCN32)cc1", "note": "(stereo not given)", "activity change, negative = inhibition": "-10% (inactive)"},
      {"smiles": "CCOC(=O)c1ccc(-c2ccc(/C=C(\\C#N)C(=O)Nc3ccc(C)cc3)o2)cc1", "activity change, negative = inhibition": "-6.58% (inactive)"},
      {"smiles": "O=C(CSc1nc2nccnc2c(=O)n1CCc1c[nH]c2ccccc12)Nc1ccccc1F", "activity change, negative = inhibition": "-13.3% (inactive)"},
      {"smiles": "CC(=O)c1cccc(Nc2ccc3cc(S(=O)(=O)N4CCC(C)CC4)ccc3n2)c1", "activity change, negative = inhibition": "-25.7% (inactive)"},
      {"smiles": "O=C(NCCCO)C(=O)Nc1c2c(nn1-c1ccccc1)CSC2", "activity change, negative = inhibition": "-7.49% (inactive)"},
      {"smiles": "CCCNC(=O)C1CCN(c2nc3ccc(C)cc3[nH]2)CC1", "activity change, negative = inhibition": "-9.68% (inactive)"},
      {"smiles": "COc1ccc(CCNC(=O)CCCn2c(=O)c3ccccc3n(Cc3ccc(C)cc3)c2=O)cc1OC", "activity change, negative = inhibition": "-10.4% (inactive)"},
      {"smiles": "COc1cccc(C(=O)Nc2ccc(-c3cc(C(F)(F)F)nn3-c3ccccc3)cc2)c1", "activity change, negative = inhibition": "-22.6% (inactive)"},
      {"smiles": "COc1ccc(Cl)cc1NC(=O)CCC(=O)c1ccc(C)cc1", "activity change, negative = inhibition": "-3.27% (inactive)"},
      {"smiles": "CC(=O)Nc1ccc(S(=O)(=O)Nc2ccc(-c3ccc4nnc(C)n4n3)cc2)cc1", "activity change, negative = inhibition": "-16.5% (inactive)"},
      {"smiles": "CCCc1cc(-c2n[nH]c(=S)n2CC)c2ccccc2n1", "activity change, negative = inhibition": "-3.34% (inactive)"},
      {"smiles": "Cc1oc2ccc(O)c(CN3CCOCC3)c2c1C(=O)Nc1cccc(Cl)c1C", "activity change, negative = inhibition": "-14.5% (inactive)"},
      {"smiles": "CCN(CC)CCNc1ncnc2c1cnn2-c1cc(Cl)ccc1C", "activity change, negative = inhibition": "-10.7% (inactive)"},
      {"smiles": "CCOC(=O)C1=C(C)OC(N)=C(C#N)C1c1cncc(-c2ccc(F)cc2)c1", "note": "(stereo not given)", "activity change, negative = inhibition": "-10.5% (inactive)"},
      {"smiles": "Cc1ccc(N(Cc2ccccc2O)C(=O)c2ccccc2F)cc1", "activity change, negative = inhibition": "-15.5% (inactive)"},
      {"smiles": "CC(C)C(=O)Nc1nc2c(s1)CC(C(C)(C)C)CC2", "note": "(stereo not given)", "activity change, negative = inhibition": "-18.3% (inactive)"},
      {"smiles": "C=CCC(CC=C)(C(N)=O)c1ccccc1", "activity change, negative = inhibition": "-13.7% (inactive)"},
      {"smiles": "C=CCC1(C#N)C(=S)NC(C)=C(C(=O)OCC)C1c1ccccc1", "note": "(stereo not given)", "activity change, negative = inhibition": "-9.51% (inactive)"},
      {"smiles": "COc1c(O)cc2oc(-c3ccc(O)c(O)c3)cc(=O)c2c1O", "Potency": "3.55 µM (active)"},
      {"smiles": "Cc1nc(C)c(-c2nnc(-c3cccc(S(=O)(=O)N(C)C)c3)o2)cc1C(=O)NN", "activity change, negative = inhibition": "-1.81% (inactive)"},
      {"smiles": "Cc1ccc(O)c(NC(=O)CCS(=O)(=O)c2nc(-c3ccc4c(c3)OCO4)cc(C(F)(F)F)n2)c1", "activity change, negative = inhibition": "-27.9% (inactive)"},
      {"smiles": "O=C(C1=C(O)C(=O)N(c2ncccn2)C1c1cccs1)c1ccco1", "note": "(stereo not given)", "Potency": "79.4 µM (active)"},
      {"smiles": "COc1cc(OC)c(NC(=O)c2cc(S(=O)(=O)N3CCCC3)cn2C)cc1Cl", "activity change, negative = inhibition": "-11.9% (inactive)"},
      {"smiles": "CCC(C)OC(=O)C(C)Oc1ccc(-c2ccccc2)cc1", "note": "(stereo not given)", "activity change, negative = inhibition": "-10.5% (inactive)"},
      {"smiles": "Cc1ccn2c(=O)nc(SCC(=O)NCc3ccc(F)cc3)nc2c1", "Potency": "28.2 µM (active)"},
      {"smiles": "COc1cc([C@H](Cc2ccccc2)NC(C)=O)oc(=O)c1", "Potency": "20 µM (active)"},
      {"smiles": "CC1CCN(c2ccc(C(=O)NCc3ccc4c(c3)OCO4)cc2[N+](=O)[O-])CC1", "activity change, negative = inhibition": "-26.9% (inactive)"}
    ]}
  ]
}
